Results as given in PubChem BioAssay (Tox21).
Results filed as inconclusive are left out. Calls of active or inactive are those of the source. Calls follow the shape of the dose curve; as a rule, active = well fitted curve in the direction sought with a large enough effect in the repeat runs; inconclusive = weak or mixed curves; inactive = no such curve, though single readings can be large; an effect the other way counts as inactive or inconclusive.

Columns and labels:
[1] = A CellTox Green Cytotoxicity Assay to monitor cytotoxicity in HEK293 cells - 40 hour (AID 1224871); also: nearly all actives have a fitted effect of over 45% in size
Summary of the method: (§1)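 Cytotoxicity was tracked continuously in HEK293 cells by a DNA-binding dye excluded from viable cells. Compounds were transferred in DMSO 5 h after seeding; fluorescence was recorded at intervals up to 40 h.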

[2] = qHTS RealTime-Glo MT Cell Viability Assay in HEK293 cells - 16 hour (AID 1224872); also: top concentration of the series differs between compounds; nearly all actives have a fitted effect of over 50% in size
Summary of the method: (§2)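 Assay medium contained NanoLuc luciferase plus cell-permeant prosubstrate, added with HEK293 cells at 600 cells/well. After 5 h at 37 C/5% CO2 compounds were added; plates stayed at 37 C for 40 h with serial luminescence reads.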

[3] = qHTS RealTime-Glo MT Cell Viability Assay in HepG2 cells - 8 hour (AID 1224873); also: nearly all actives have a fitted effect of over 55% in size
Summary of the method: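 HepG2 cells mixed with RealTime-Glo MT reagents (NanoLuc plus cell-permeant prosubstrate) were seeded at 600 cells/well, incubated 5 h at 37 C/5% CO2, then pinned with compounds in DMSO; nonlytic luminescence tracked viability during 40 h treatment.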

[4] = qHTS RealTime-Glo MT Cell Viability Assay in HEK293 cells - 40 hour (AID 1224874); conditions: RealTime-Glo luminescence; max response: stronger effect = lower value; also: nearly all actives have a fitted effect of over 50% in size
Summary of the method: (§3)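 Nonlytic bioluminescent viability monitoring. HEK293 at 600 cells/well with reagent; 5 h settle; compound transfer by pintool; plates held at 37 C and read at set time points.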

[5] = A CellTox Green Cytotoxicity Assay to monitor cytotoxicity in HEK293 cells - 24 hour (AID 1224875); also: series mostly up to about 77 µM; nearly all actives have a fitted effect of over 45% in size
Summary of the method: as §1

[6] = A CellTox Green Cytotoxicity Assay to monitor cytotoxicity in HepG2 cells - 16 hour (AID 1224876); also: nearly all actives have a fitted effect of over 45% in size
Summary of the method: (§4)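 Real-time, homogeneous cytotoxicity readout: dead-cell DNA staining by CellTox Green in HepG2 monolayers, fluorescence measured at timed intervals up to 40 h of continuous compound exposure.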

[7] = qHTS RealTime-Glo MT Cell Viability Assay in HepG2 cells - 32 hour (AID 1224877); also: nearly all actives have a fitted effect of over 55% in size
Summary of the method: (§5)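 qHTS, HepG2, 600 cells/well, RealTime-Glo (NanoLuc + prosubstrate) added with cells; 5 h preincubation; DMSO compound addition; 37 C; luminescence at 0/8/16/24/32/40 h.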

[8] = A CellTox Green Cytotoxicity Assay to monitor cytotoxicity in HepG2 cells - 24 hour (AID 1224878); also: nearly all actives have a fitted effect of over 45% in size
Summary of the method: as §4

[9] = A CellTox Green Cytotoxicity Assay to monitor cytotoxicity in HepG2 cells - 40 hour (AID 1224879); also: nearly all actives have a fitted effect of over 40% in size
Summary of the method: as §4

[10] = qHTS RealTime-Glo MT Cell Viability Assay in HEK293 cells - 0 hour (AID 1224880)
Summary of the method: as §3

[11] = A CellTox Green Cytotoxicity Assay to monitor cytotoxicity in HEK293 cells - 32 hour (AID 1224881); also: nearly all actives have a fitted effect of over 40% in size
Summary of the method: as §1

[12] = A CellTox Green Cytotoxicity Assay to monitor cytotoxicity in HepG2 cells - 0 hour (AID 1224882); also: nearly all actives have a fitted effect of over 35% in size
Summary of the method: as §4

[13] = A CellTox Green Cytotoxicity Assay to monitor cytotoxicity in HepG2 cells - 32 hour (AID 1224883); also: nearly all actives have a fitted effect of over 50% in size
Summary of the method: as §4

[14] = A CellTox Green Cytotoxicity Assay to monitor cytotoxicity in HEK293 cells - 8 hour (AID 1224884); also: nearly all actives have a fitted effect of over 35% in size
Summary of the method: as §1

[15] = qHTS RealTime-Glo MT Cell Viability Assay in HepG2 cells - 16 hour (AID 1224885); also: nearly all actives have a fitted effect of over 50% in size
Summary of the method: as §5

[16] = qHTS RealTime-Glo MT Cell Viability Assay in HEK293 cells - 24 hour (AID 1224886)
Summary of the method: as §2

[17] = qHTS RealTime-Glo MT Cell Viability Assay in HEK293 cells - 8 hour (AID 1224887)
Summary of the method: as §3

[18] = A CellTox Green Cytotoxicity Assay to monitor cytotoxicity in HEK293 cells - 16 hour (AID 1224888); also: nearly all actives have a fitted effect of over 35% in size
Summary of the method: as §1

[19] = qHTS RealTime-Glo MT Cell Viability Assay in HepG2 cells - 0 hour (AID 1224889); also: nearly all actives have a fitted effect of over 50% in size
Summary of the method: as §5

[20] = A CellTox Green Cytotoxicity Assay to monitor cytotoxicity in HepG2 cells - 8 hour (AID 1224890); also: nearly all actives have a fitted effect of over 45% in size
Summary of the method: as §4
% is scaled to controls: 0 for no effect and ±100 for the full control effect.

CC[C@@H](CO)NC(=O)[C@@H]1C=C2c3cccc4c3c(cn4C)C[C@H]2N(C)C1
inactive: Potency [1] | Potency [2] | outcome [3] | max response [4] -3.36% | Potency [5] | Potency [6] | Potency [7] | Potency [8] | Potency [9] | outcome [10] | Potency [11] | outcome [12] | Potency [13] | Potency [14] | Potency [15] | Potency [16] | Potency [17] | Potency [18] | outcome [19] | Potency [20]

CCCC(C)C1(CC)C(=O)N=C(S)NC1=O (configuration not stated)
inactive: Potency [1] | Potency [2] | outcome [3] | max response [4] 1.79% | Potency [5] | Potency [6] | Potency [7] | Potency [8] | Potency [9] | outcome [10] | Potency [11] | outcome [12] | Potency [13] | Potency [14] | Potency [15] | Potency [16] | Potency [17] | outcome [19] | Potency [20]

COC(=O)c1ccccc1CS(=O)(=O)NC(=O)Nc1nc(OC)cc(OC)n1
inactive: Potency [1] | Potency [2] | outcome [3] | max response [4] 1.53% | Potency [5] | Potency [6] | Potency [7] | Potency [8] | Potency [9] | outcome [10] | Potency [11] | outcome [12] | Potency [13] | Potency [14] | Potency [15] | Potency [16] | Potency [17] | outcome [19] | Potency [20]

C=C(Cl)CSC(=S)N(CC)CC
inactive: Potency [1] | Potency [2] | outcome [3] | max response [4] -15% | Potency [5] | Potency [6] | Potency [7] | Potency [8] | Potency [9] | outcome [10] | Potency [11] | outcome [12] | Potency [13] | Potency [15] | Potency [16] | Potency [17] | Potency [18] | outcome [19]

CN1COCN(Cc2cnc(Cl)s2)/C1=N\[N+](=O)[O-]
inactive: Potency [1] | Potency [2] | outcome [3] | max response [4] 7.06% | Potency [5] | Potency [6] | Potency [7] | Potency [8] | Potency [9] | outcome [10] | Potency [11] | outcome [12] | Potency [13] | Potency [14] | Potency [16] | Potency [17] | Potency [18] | outcome [19] | Potency [20]

COP(=O)(O)OC
inactive: Potency [1] | Potency [2] | outcome [3] | max response [4] -2.51% | Potency [5] | Potency [6] | Potency [7] | Potency [8] | Potency [9] | outcome [10] | Potency [11] | outcome [12] | Potency [13] | Potency [14] | Potency [15] | Potency [16] | Potency [17] | outcome [19] | Potency [20]

CCCCOC(C)=O
inactive: Potency [1] | Potency [2] | outcome [3] | max response [4] 8.22% | Potency [5] | Potency [6] | Potency [7] | Potency [8] | Potency [9] | outcome [10] | Potency [11] | outcome [12] | Potency [13] | Potency [14] | Potency [15] | Potency [16] | Potency [17] | outcome [19] | Potency [20]

O=S1(=O)OCCO1
inactive: Potency [1] | Potency [2] | outcome [3] | max response [4] 4.27% | Potency [5] | Potency [6] | Potency [7] | Potency [8] | Potency [9] | outcome [10] | Potency [11] | outcome [12] | Potency [13] | Potency [15] | Potency [16] | Potency [17] | Potency [18] | outcome [19]

O=[N+]([O-])c1cccc(CCl)c1
inactive: Potency [1] | Potency [2] | outcome [3] | max response [4] 6.77% | Potency [5] | Potency [6] | Potency [7] | Potency [8] | Potency [9] | outcome [10] | Potency [11] | outcome [12] | Potency [13] | Potency [14] | Potency [15] | Potency [16] | Potency [17] | outcome [19]

O=C/C=C/c1ccco1
inactive: Potency [1] | Potency [2] | outcome [3] | max response [4] 3.04% | Potency [5] | Potency [6] | Potency [7] | Potency [8] | Potency [9] | outcome [10] | Potency [11] | outcome [12] | Potency [13] | Potency [14] | Potency [16] | Potency [17] | Potency [18] | outcome [19] | Potency [20]

c1cncc([C@@H]2CCCCN2)c1
inactive: Potency [1] | Potency [2] | outcome [3] | max response [4] 9.53% | Potency [5] | Potency [6] | Potency [7] | Potency [8] | Potency [9] | outcome [10] | Potency [11] | outcome [12] | Potency [13] | Potency [15] | Potency [16] | Potency [17] | Potency [18] | outcome [19]

CCC1(CC)C(=O)C=CNC1=O
inactive: Potency [1] | Potency [2] | outcome [3] | max response [4] 1.59% | Potency [5] | Potency [6] | Potency [7] | Potency [8] | Potency [9] | outcome [10] | outcome [12] | Potency [13] | Potency [14] | Potency [15] | Potency [16] | Potency [17] | outcome [19] | Potency [20]

C1CN2CCC1CC2
inactive: Potency [1] | Potency [2] | outcome [3] | max response [4] 0.665% | Potency [5] | Potency [6] | Potency [7] | Potency [8] | Potency [9] | outcome [10] | outcome [12] | Potency [13] | Potency [15] | Potency [16] | Potency [17] | outcome [19] | Potency [20]

Cc1ccc(Cl)c(O)c1
inactive: Potency [1] | Potency [2] | outcome [3] | max response [4] 1.02% | Potency [5] | Potency [6] | Potency [7] | Potency [8] | Potency [9] | outcome [10] | outcome [12] | Potency [13] | Potency [15] | Potency [16] | Potency [17] | Potency [18] | outcome [19] | Potency [20]

CC[C@H](N)c1ccccc1
inactive: Potency [1] | Potency [2] | outcome [3] | max response [4] 5.02% | Potency [5] | Potency [6] | Potency [7] | Potency [8] | Potency [9] | outcome [10] | outcome [12] | Potency [13] | Potency [14] | Potency [16] | Potency [17] | Potency [18] | outcome [19] | Potency [20]
